Data as given in PubChem BioAssay (NCATS).
Inconclusive results are not listed. A call without a number means that no potency is given here. The source made the active and inactive calls. Calls follow the shape of the dose curve; as a rule, active = well fitted cell-killing curve with a large enough effect; inconclusive = small, poorly fitted or top-dose-only effect, or effect the other way; inactive = flat fitted curve, though single readings scatter.
Potency is read from the fitted curve at half-maximal effect.

What follows are compounds tested on PA-1 (assay: Primary qHTS to identify gynecologic anti-cancer compounds using libraries of approved drugs and bioactive compounds (AID 1345084; also: nearly all actives have a fitted effect of over 55% in size)). Settings: Gynecologic cancer cell panel viability, ATPlite luminescence, 48 h; series mostly up to 57.5 µM.
Outline: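 Cells, 1,000 per well, were allowed to settle for 16 h at 37 C before compound addition. Five concentrations were tested for 48 h, and viability was read by ATPlite luminescence after 15 min at room temperature.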
With Cc1c(OCc2cccc(-c3ccc(C(=O)O)cc3)c2)cc2c(c1C)C(=O)C(C1CCCC1)C2 (configuration not stated) the Potency was “inactive”. For Cn1cc(-c2ccc(S(=O)(=O)n3ccc(/C=C/C(=O)Nc4ccccc4N)c3)cc2)cn1, the Potency was 7.08 µM (active). With CC1(NC(=O)c2ccc(C#Cc3cccc(F)c3)cn2)COC1 the Potency was “inactive”. With O=C(NCCN1CCC(n2c(=O)[nH]c3ccccc32)CC1)c1cc2cc(F)ccc2[nH]1 the Potency was “inactive”. For NC(=O)CCCSc1nc(N)nc(-c2c(Cl)cc3c4c(cccc24)COC3)n1, the Potency was 0.891 µM (active). With CCN1CCC[C@@H]1CNC(=O)c1ccc2c(c1)NC(=O)c1cccc(C)c1S2 the Potency was “inactive”. For O=C(CNC(=O)c1cccc(C(F)(F)F)c1)N[C@@H]1CCN(Cc2ccc(Cl)cc2)C1, the Potency was “inactive”. CC(=O)NC(C)c1cnc(-c2cnc(Oc3ccc(OC(C)C)cc3)s2)s1 (configuration not stated) was tested, and the Potency was “inactive”. With O=C(NNc1nc2cc(F)ccc2n2cccc12)c1cnccn1 the Potency was 3.55 µM (active). In the case of C[C@@H](Nc1ncnc2[nH]c(-c3ccc(O)cc3)cc12)c1ccccc1, the Potency is reported as “inactive”. With CC1=CC2/C=C(\C)CCC3OC(C)(C)OC3CCC(=O)C23C(=O)NC(CC(C)C)C3C1C (configuration not stated) the Potency was “inactive”. With CC1(CO)CC2C(O)C3=C(CC(C)(O)C2C1)C(=O)OC3 (configuration not stated) the Potency was “inactive”.
